From PubChem BioAssay (Tox21)
Where “and” joins values, the source holds several entries; their conditions need not be identical. Equal values may be shown once. Inconclusive results are not listed. Where a call stands in place of a potency, no number is given. Values without a mark were called inactive. Calls of active or inactive are those of the source. Calls follow the shape of the dose curve; as a rule, active = well fitted inhibition curve with a large enough effect in the signal ratio in the repeat runs (not every such curve was filed as active); inconclusive = weak or mixed curves, or effect the other way; inactive = no such curve, though single readings can be large or run the other way; the % refers to the signal ratio.

Target: Estrogen receptor beta (Homo sapiens) (UniProt Q92731)
Sequence (Q92731 whole entry, looked up): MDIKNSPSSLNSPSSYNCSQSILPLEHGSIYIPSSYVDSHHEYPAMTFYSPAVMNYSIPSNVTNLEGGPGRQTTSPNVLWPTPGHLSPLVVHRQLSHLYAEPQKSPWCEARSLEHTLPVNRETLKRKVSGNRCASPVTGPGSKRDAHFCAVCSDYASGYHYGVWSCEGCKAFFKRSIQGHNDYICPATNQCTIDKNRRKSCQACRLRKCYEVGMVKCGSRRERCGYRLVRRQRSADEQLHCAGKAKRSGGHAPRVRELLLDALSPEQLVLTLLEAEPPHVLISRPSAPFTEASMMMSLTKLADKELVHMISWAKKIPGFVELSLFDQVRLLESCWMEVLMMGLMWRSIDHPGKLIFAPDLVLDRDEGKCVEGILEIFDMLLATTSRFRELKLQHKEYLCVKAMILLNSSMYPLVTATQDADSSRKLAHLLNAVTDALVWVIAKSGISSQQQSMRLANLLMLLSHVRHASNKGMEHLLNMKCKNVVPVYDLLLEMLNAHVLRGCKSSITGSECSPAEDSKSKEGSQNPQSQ
Experiment: qHTS assay to identify small molecule antagonists of the estrogen receptor beta (ER-beta) signaling pathway (AID 1259378)
Settings: ER-beta-UAS-bla HEK293T, beta-lactamase FRET ratio, 16 h; series mostly up to 92.4 µM; activity, negative = inhibition: at the top concentration
Description: National Center for Advancing Translational Sciences [NCATS]
NIH Chemical Genomics Center [NCGC]
U.S. Environmental Protection Agency [EPA]
National Institutes of Environmental Health Sciences [NIEHS]
National Toxicology Program [NTP]
U.S. Food and Drug Administration [FDA]
Estrogen receptor (ER), a nuclear hormone receptor, plays an important role in development, metabolic homeostasis and reproduction. Two subtypes of ER, ER-alpha and ER-beta, have similar expression patterns with some uniqueness in both types. Endocrine disrupting chemicals (EDCs) and their interactions with steroid hormone receptors like ER causes disruption of normal endocrine function. To identify the compounds that inhibit ER signaling, an ER-beta-UAS-bla GripTite cell line (Life Technologies, Madison, WI, USA) containing a beta-lactamase reporter gene under the control of an UAS response element was used to screen Tox21 10K compound library.
Tox21 Assay Protocol Summary:
ER-beta-UAS-bla HEK293T cells were dispensed at 2,000 cells/4 uL of assay medium containing 2% charcoal stripped FBS per well into black wall/clear-bottom 1536-well plates using a Multidrop Combi (ThermoFisher Scientific, Waltham, MA) dispenser. After the assay plates were incubated at a 37C and 5% CO2 for 6 hr, 23 nL of compounds dissolved in DMSO, positive controls or DMSO only was transferred to the assay plate by a Pintool station (Kalypsys, San Diego, CA), followed by addition of 1 uL (1nM as final concentration) of 17-beta-estradiol (E2) in assay medium using a BioRAPTR FRD (Flying Reagent Dispenser, Aurora Discovery, San Diego, CA). The plates were incubated at 37C and 5% CO2 for 16 hr. Then 1 uL of LiveBLAzerTM B/G FRET substrate was added using a Flying Reagent Dispenser, the plates were incubated at room temperature for 2 hours, and fluorescence intensity was measured by an Envision plate reader (PerkinElmer, Shelton, CT).
Potency is read from the fitted curve at half-maximal effect.

| Structure (SMILES) | Potency | activity, negative = inhibition [%] |
| --- | --- | --- |
| Cc1cccc(C)c1[N+](=O)[O-] | inactive | – |
| CC(CN1c2ccccc2Sc2ccccc21)N(C)C (stereo not given) | 43.3 µM (active) and 29.8 µM (active) | – |
| CN1CCCC1=O | inactive | – |
| CN=C(NC#N)NCCSCc1nc[nH]c1C | inactive | – |
| CCCCCC(C)=O | – | 1.45 |
| OCC(O)CS (stereo not given) | inactive | – |
| Cc1ccc([N+](=O)[O-])cc1N | inactive | – |
| NC(=O)NC(N)=O | inactive | – |
| C[Si](C)(C)N[Si](C)(C)C | – | -3.45 |
| Cc1cc(C)cc(O)c1 | – | 1.17 |
| CC(=O)OC[C@H]1O[C@@](COC(C)=O)(O[C@H]2O[C@H](COC(C)=O)[C@@H](OC(C)=O)[C@H](OC(C)=O)[C@H]2OC(C)=O)[C@@H](OC(C)=O)[C@@H]1OC(C)=O | inactive | – |
| CC/C(C)=N/O | inactive | – |
| CCN(CC)CCNC(=O)c1ccc(N)cc1 | inactive | – |
| CS(=O)(=O)c1ccc(Cl)cc1 | inactive | – |
| Cc1ccncc1 | inactive | – |
| Nc1cccc(C(F)(F)F)c1 | inactive | – |
| CCc1cccc(CC)c1N | – | -7.59 |
| OCC(CO)(CO)CO | inactive | – |
| CC(COCC(C)OC(=O)c1ccccc1)OC(=O)c1ccccc1 (stereo not given) | inactive | – |
| CCc1cccc(O)c1 | inactive | – |

| Structure (SMILES) | Potency | activity, negative = inhibition [%] |
| --- | --- | --- |
| Cc1cc(CC(=O)O)n(C)c1C(=O)c1ccc(Cl)cc1 | inactive | – |
| C1CCCNCC1 | – | -0.361 |
| O=[N+]([O-])c1cc(C(F)(F)F)ccc1Cl | inactive | – |
| COC(=O)/C=C\C(=O)OC | inactive | – |
| NC1CCCCC1N (stereo not given) | inactive | – |
| CC/C=C(\C(=O)N[C@@H]1C(=O)N2C(C(=O)OCOC(=O)C(C)(C)C)=C(COC(N)=O)CS[C@H]12)c1csc(N)n1 | inactive | – |
| CCCCCNCCCCC | – | -1.66 |
| CCCCCCCCC(=O)O | – | 6.76 |
| CC(C)c1ccc(C(C)C)cc1 | inactive | – |
| CCOC(=O)c1ccc(O)cc1 | inactive | – |
| CC(C=O)Cc1ccc(C(C)(C)C)cc1 (stereo not given) | inactive | – |
| O=Cc1ccc(CO)o1 | inactive | – |
| O=C(Cl)c1ccc(C(=O)Cl)cc1 | – | 19.1 |
| CCCCCCCC(=O)O | inactive | – |
| COc1ccc([C@@H]2CC(=O)c3c(O)cc(O[C@@H]4O[C@H](CO[C@@H]5O[C@@H](C)[C@H](O)[C@@H](O)[C@H]5O)[C@@H](O)[C@H](O)[C@H]4O)cc3O2)cc1OC | inactive | – |
| CCCN(CCC)C(=O)SCC | inactive | – |
| COc1c(Cl)ccc(Cl)c1C(=O)O | inactive | – |
| COc1c2ccoc2cc2oc(=O)ccc12 | – | -9.88 |
| C[n+]1ccn(CCO)c1 | inactive | – |
| C=C(CC(=O)O)C(=O)O | inactive | – |
